From PubChem BioAssay
HCV inhibitor: inhibitors of hepatitis C virus infection. Huh7.5.1 HCVcc-Cre infection, luciferase reporter, 44 h. Potency, µM (highest dose often 41.8 µM), without a hit: at the highest dose activity change, negative = inhibition, usual class: inhibitors. actives 3.4% (n = 340,000). AID 651820
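HCVcc-Cre virus at an moi near 0.5 was added right after compound to cells cultured 4 h from seeding (1,000 cells/well). Luciferase activity was determined 44 h later, 15 min after substrate addition at RT.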
RE007 growth inh: less growth of the S. pombe RE007 Vpr strain; S. pombe RE007 Vpr strain, BacTiter-Glo ATP luminescence, 24 h; Potency, µM (titrated, usually from 92.2 µM), inactives show top-dose activity change, negative = less growth, most hits filed as inhibitors; actives 0.21% (n = 360,000); AID 651644; active = well fitted falling curve with a large enough effect; inconclusive = small, poorly fitted or top-dose-only effect; inactive = no such curve, though single readings can be large or run the other way; note: nearly all actives have a fitted effect of over 50% in size
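Fission yeast strain RE007, carrying one chromosomally integrated HIV-1 vpr copy, was seeded at OD 0.01 in PMG+AL medium with 23 nL pinned compound. After 24 h at 30 °C and 99% humidity, viability was read by BacTiter-Glo luminescence.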
FMDV antiviral: blocks foot and mouth disease virus; FMDV antiviral cell-based qHTS; Potency, µM (highest dose often 57.9 µM), for inactives: at the highest dose activity change, negative = inhibition, hits mostly inhibitors; actives 1.2% (n = 410,000); calls by dose curve; tested in HEK293T cells; note: read-out not given here; nearly all actives have a fitted effect of over 45% in size
MARV entry inh: blocks Marburg virus binding to or entry into cells | Marburg virus pseudotyped entry inhibition, cell reporter | Potency, µM (doses to about 37.8 µM), inactives show at the top dose activity change, negative = inhibition, usual class: inhibitors | actives 1.8% (n = 300,000) | AID 540276; calls by dose curve; tested in HEK293 cells
Lassa entry inh: inhibitors of Lassa virus binding or cell entry; Lassa virus pseudotype entry inhibition, cell reporter; Potency, µM (top dose mostly 37.9 µM), inactives show at the top dose activity change, negative = inhibition, hits mostly inhibitors; actives 1.2% (n = 300,000); AID 540256; calls by dose curve; tested in HEK293 cells; note: nearly all actives have a fitted effect of over 50% in size
Sm TGR inh: blocks Schistosoma mansoni thioredoxin glutathione reductase; Q962Y6; actives 3% (n = 360,000); AID 485364; Potency, µM (series often up to 114 µM), for inactives: at the highest dose activity change, negative = inhibition, most hits filed as inhibitors; purified TGR, DTNB reduction, TNB absorbance 405 nm; note: nearly all actives have a fitted effect of over 60% in size
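First, TGR (20 nM dispensed) and NADPH were mixed with compound. Second, a 15 min room-temperature incubation followed. Third, further NADPH and then DTNB were added to start the reaction. Finally, TNB absorbance was monitored kinetically.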
* = called active by the depositor; [ ] = another dose, or the depositor's remark. Most compounds without a hit are left out; they make up all but 7.2% or so of the library. Unless noted, calls come from the whole dose curve; as a rule, active = well fitted curve in the direction sought with a large enough effect; inconclusive = small, poorly fitted or top-dose-only effect, or another doubt; inactive = no such curve, though single readings can be large; an effect the other way counts as inactive or inconclusive. % is set by controls: 0 for no effect and ±100 for the full control effect; potency is the fitted concentration of half-maximal effect.

Results for Cc1cc(C)c(NC(=O)CNC(=O)c2cc([N+](=O)[O-])ccc2N2CCOCC2)c(C)c1 ?
HCV inhibitor: 25.1µM*; RE007 growth inh: 7.2%; FMDV antiviral: -12.9%; MARV entry inh: inconclusive; Lassa entry inh: inconclusive; Sm TGR inh: -7.4%

How did Clc1cccc(-c2cc3nc4c(c(N5CCN(c6cnccn6)CC5)n3n2)CCCC4)c1 do in these assays?
HCV inhibitor: 7.0%; RE007 growth inh: -17.8%; FMDV antiviral: inconclusive; MARV entry inh: 27.3%; Lassa entry inh: 24.9%; Sm TGR inh: 4.9%

What do the screens show for `CSCC[C@H](NC(=O)C1CCN(S(=O)(=O)c2ccc(C)cc2)CC1)C(=O)NCC1CCCO1` (stereo partly specified)?
HCV inhibitor: -5.7%; RE007 growth inh: 7.1%; FMDV antiviral: 8.6%; MARV entry inh: -7.3%; Lassa entry inh: 0.0%; Sm TGR inh: -19.1%

What do the screens show for `Cc1ccc(-c2nnc(SCC(=O)N/N=C/c3c(C)nn(-c4ccccc4)c3C)n2-c2ccccc2)cc1`?
HCV inhibitor: 11.2µM*; FMDV antiviral: -24.8%; MARV entry inh: inconclusive; Lassa entry inh: inconclusive; Sm TGR inh: -13.7%

How did CC(=O)N1CCCc2cc(S(=O)(=O)N3CCCC(C(=O)Nc4ccc(F)cc4F)C3)ccc21 (stereo unspecified) do in these assays?
FMDV antiviral: inconclusive; Lassa entry inh: -17.8%[46.1 µM]; Sm TGR inh: 0.8%

Results for COc1ccc(S(=O)(=O)CCC(=O)Nc2c(C)cccc2C)cc1 ?
HCV inhibitor: 16.5%; RE007 growth inh: -4.3%; FMDV antiviral: -16.9%; Sm TGR inh: 39.8µM*

How did CCN1CCCC1CNC(=O)c1cnn(-c2nccc(-c3cc4ccccc4o3)n2)c1C1CC1 (stereo unspecified) do in these assays?
FMDV antiviral: -11.1%

What do the screens show for `Cc1ccc(NC(=O)CN(C)Cc2c(O)ccc3ccccc23)cc1`?
HCV inhibitor: 5.1%; RE007 growth inh: inconclusive; FMDV antiviral: -4.8%; MARV entry inh: 5.3%[46.1 µM]; Lassa entry inh: inconclusive; Sm TGR inh: 0.316µM*

Results for CCOC(=O)c1cc2c(ccn2-c2ccc(F)cc2)n1CC(=O)N1CCN(C(=O)c2ccco2)CC1 ?
HCV inhibitor: inconclusive; RE007 growth inh: -0.5%; FMDV antiviral: 6.3%; MARV entry inh: 3.3%; Lassa entry inh: 9.2µM*; Sm TGR inh: inconclusive

Results for COc1ccc(Oc2ncc3nc(C)c(=O)n(Cc4ccc(F)cc4)c3n2)cc1 ?
FMDV antiviral: -23.0%

How did COc1ccc(Oc2nc(-c3cccnc3)nc3ccccc23)cc1 do in these assays?
HCV inhibitor: inconclusive; RE007 growth inh: -6.6%; FMDV antiviral: -20.5%; MARV entry inh: -23.3%[46.1 µM]; Lassa entry inh: -12.6%; Sm TGR inh: -5.0%

How did CCOc1ccc(CN2C(=O)c3ccccc3C2C(=O)NCCc2ccc(OC)c(OC)c2)cc1 (stereo unspecified) do in these assays?
FMDV antiviral: 8.0%; Lassa entry inh: inconclusive; Sm TGR inh: -3.5%

What do the screens show for `CCCNC(=O)OC[C@H]1O[C@H](CCON=C(C)CCC(=O)OC[C@H]2O[C@H](C#Cc3ccccc3)C=C[C@H]2Oc2ccc(C)cc2)C=C[C@H]1Oc1ccc(OC)cc1`?
MARV entry inh: -28.6%[14.2 µM]

What do the screens show for `CCc1nnc(NC(=O)CSc2nc3c([nH]c4ccccc43)c(=O)n2-c2cc(C)cc(C)c2)s1`?
FMDV antiviral: -12.4%; Lassa entry inh: -4.5%[46.1 µM]; Sm TGR inh: 5.0%

Results for Fc1ccccc1CNC(=S)NC1CCCCC1 ?
HCV inhibitor: inconclusive; RE007 growth inh: -8.6%; FMDV antiviral: 23.4%; MARV entry inh: inconclusive; Lassa entry inh: inconclusive; Sm TGR inh: -3.2%

Results for Cc1ccc(OCc2nnc(SCc3nc4ccccc4[nH]3)n2Cc2ccco2)cc1 ?
HCV inhibitor: 10µM*; RE007 growth inh: 24.7%; FMDV antiviral: inconclusive; MARV entry inh: inconclusive; Lassa entry inh: inconclusive; Sm TGR inh: -10.3%

What do the screens show for `O=C1CC(c2ccco2)CC2=C1C1c3ccccc3C(=O)N1c1ccccc1N2` (stereo unspecified)?
HCV inhibitor: inconclusive; RE007 growth inh: 2.2%; FMDV antiviral: 19.8%; MARV entry inh: inconclusive; Lassa entry inh: -9.3%; Sm TGR inh: 35.5µM*

What do the screens show for `COc1ccc(C(C2C(=O)CC(C)(C)CC2=O)C2C(=O)CC(C)(C)CC2=O)cc1COCC(F)(F)F`?
HCV inhibitor: 32.3%; RE007 growth inh: -0.6%; FMDV antiviral: -10.6%; MARV entry inh: 18.6%; Lassa entry inh: -0.2%; Sm TGR inh: 39.8µM*

What do the screens show for `Cc1cc(C)cc(N(CC(=O)NCc2ccc3c(c2)OCO3)C(=O)CCC(=O)Nc2ccccn2)c1`?
HCV inhibitor: -9.0%; RE007 growth inh: -5.3%; FMDV antiviral: inconclusive; MARV entry inh: inconclusive; Lassa entry inh: 10µM*; Sm TGR inh: -30.3%

What do the screens show for `O=C(OCC(=O)N1c2ccccc2Sc2ccccc21)C1CC(=O)N(Cc2ccco2)C1` (stereo unspecified)?
HCV inhibitor: 13.1%; RE007 growth inh: 5.9%; FMDV antiviral: -18.1%; MARV entry inh: 8.5%; Lassa entry inh: 6.4%; Sm TGR inh: 28.2µM*

What do the screens show for `Cc1ccc(NC(=O)COc2ccccc2C(=O)Nc2ccccc2)cc1Cl`?
HCV inhibitor: -8.9%; RE007 growth inh: 32.4%; FMDV antiviral: -16.3%; MARV entry inh: -0.6%; Lassa entry inh: 13.6%; Sm TGR inh: -10.7%

How did COc1ccccc1NC(=O)Nc1nc(CC(=O)NCc2ccccn2)cs1 do in these assays?
HCV inhibitor: inconclusive; RE007 growth inh: -8.0%; FMDV antiviral: -26.9%; MARV entry inh: -5.5%; Lassa entry inh: -15.7%; Sm TGR inh: -0.8%

How did CCCN1CCC(=O)N([C@H](CSc2ccc(OC)cc2)Cc2ccccc2)CC1 do in these assays?
HCV inhibitor: -4.8%; RE007 growth inh: 4.6%; FMDV antiviral: -21.9%; Sm TGR inh: 20µM*

How did COc1ccc(C2=NOC(Cn3nc(C(=O)NCc4cccs4)cc3-c3ccccc3)C2)cc1 (stereo unspecified) do in these assays?
HCV inhibitor: 10µM*; RE007 growth inh: 10.9%; FMDV antiviral: -6.0%; Sm TGR inh: -8.3%

What do the screens show for `CCNS(=O)(=O)c1ccc(CCC(=O)O)cc1`?
HCV inhibitor: 10µM*; RE007 growth inh: -14.2%; FMDV antiviral: -8.0%; MARV entry inh: 2.8%; Lassa entry inh: inconclusive; Sm TGR inh: -4.1%

How did Cc1cc2ccccn2c1C(=O)Nc1ccccc1 do in these assays?
HCV inhibitor: 5.8%; RE007 growth inh: -16.0%; FMDV antiviral: 19.2%; MARV entry inh: inconclusive; Lassa entry inh: inconclusive; Sm TGR inh: 8.8%

What do the screens show for `Cn1nc([N+](=O)[O-])nc1Sc1cccc2cccnc12`?
HCV inhibitor: inconclusive; RE007 growth inh: -9.6%; FMDV antiviral: -27.2%; Sm TGR inh: 0.0%

What do the screens show for `CCC(CO)[n+]1c(C)cc(/C=C2\Sc3ccccc3N2Cc2ccccc2)cc1C` (stereo unspecified)?
HCV inhibitor: inconclusive; RE007 growth inh: 4.7%; FMDV antiviral: 10µM*; MARV entry inh: inconclusive; Lassa entry inh: inconclusive; Sm TGR inh: -5.5%

How did CN1CCN(CC(=O)Nc2c(C(=O)c3ccccc3)oc3ccccc23)CC1 do in these assays?
HCV inhibitor: 11.2µM*; RE007 growth inh: 4.5%; FMDV antiviral: -27.5%; MARV entry inh: inconclusive; Lassa entry inh: inconclusive; Sm TGR inh: -7.0%
